Experimental findings from PubChem BioAssay AID686979 (National Center for Advancing Translational Sciences (NCATS), 2013) are described below.

Screen size: about 420,000 compounds; about 50,000 (12%) were called active. Where a call stands in place of a potency, no number is given. About 26% were inconclusive and are not listed. Calls come from the whole dose curve; as a rule, active = well fitted inhibition curve with a large enough effect; inconclusive = small, poorly fitted or top-dose-only effect; inactive = flat fitted curve, though single readings scatter. This excerpt belongs to a sample that is enriched for actives.
Potency is the fitted concentration of half-maximal effect.

The nature of the experiment: qHTS for Inhibitors of human tyrosyl-DNA phosphodiesterase 1 (TDP1): qHTS in cells in presence of CPT. Note: nearly all actives have a fitted effect of over 55% in size. The following applies: chicken DT40 Tdp1-/-;hTDP1 cells + 20 nM CPT, ATP luminescence, 48 h; series mostly up to 46.2 µM. In short, it runs like this:
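Chicken DT40 Tdp1-/- cells complemented with human TDP1, 400 cells/well, exposed to compounds plus 20 nM camptothecin for at least 48 h at 37 C; viability read as ATP content by CellTiter-Glo luminescence.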
On the technique in general: In qHTS, concentration-response curves come from the screen itself.
For the molecule `CCN(CC)S(=O)(=O)c1ccc(OC(C)C)c(N)c1`, the Potency entry was “inactive”.
As for `CCn1c(SCC(=O)N2CCCC2=O)nc2ccccc21`, the entry is “inactive”; as for `C=C(C)C(=O)O[C@H]1C/C(C)=C\C(=O)/C=C(\C)[C@H](O)[C@@H]2OC(=O)C(=C)[C@@H]21`, 0.58 µM (active); as for `Cc1nn(-c2ccccc2)c(C)c1/C=C/C(=O)OC(C)C(N)=O` (stereo unspecified), “inactive”.
Turning to `O=C(C1CC(=O)N(c2ccc(Br)cc2)C1)N1CCCC1` (stereo unspecified), the Potency entry is “inactive”.
For the molecule `O=C(COc1ccc(-n2cnnn2)cc1)Nc1ccccc1Cl`, the Potency entry was “inactive”.
As for `COC(=O)C1(C)NC(c2ccccc2OC)C2C(=O)N(c3ccccc3)C(=O)C21` (stereo unspecified), the entry is “inactive”.
Turning to `O=C1CN(C(=O)c2cc(F)cc(F)c2)c2ccccc2N1`, the Potency result is “inactive”.
On to `CCOC(=O)N1CCC(Nc2c(NCCCN3CCN(c4ccc(OC)cc4)CC3)c(=O)c2=O)CC1`, for which the Potency result is “inactive”.
As for `COc1cccc(-c2nc(S(=O)(=O)c3ccc(C)cc3)c(NCc3ccccc3)o2)c1`, the figure is 16.4 µM (active); as for `CCN(CC)CCCSc1nc2ccccc2s1`, “inactive”; as for `O=C(CSc1nc2[nH]ncc2c(=O)[nH]1)Nc1ccc(F)cc1`, “inactive”.
For `Cc1c(NC(=O)c2cc(-c3ccc(Br)cc3)on2)c(=O)n(-c2ccccc2)n1C` the value was “inactive”.
For `CCS(=O)(=O)c1ccc(-c2cccc(NC(=O)c3ccc(Br)o3)c2)nn1` the value was “inactive”; for `O=C1N[C@@H](c2ccccc2)COC(=O)[C@H](Cc2ccc(F)cc2)C/C=C\C[C@@H]1CC(=O)N(CCO)Cc1ccccc1`, 23.1 µM (active); for `COc1ccc2[nH]c3c(c2c1)CCN1C(=O)C(CC(=O)NCCc2ccccn2)C[C@H](C(=O)N2CCOCC2)[C@@]31C` (stereo partly specified), “inactive”.
As for `O=C(N/N=C/c1cccc(O)c1)c1cc2c(ccc3ccccc32)o1`, the Potency result was “inactive”.
Take `COc1ccccc1OCCCCCCN1CCN(C)CC1`: the Potency entry was “inactive”.
With `CCC(C)c1ccc(NC(=S)NCc2ccccn2)cc1` (stereo unspecified), the Potency entry was “inactive”.
As for `COc1cc(/C=C/C(=O)OCC(=O)NCCCc2ccccc2)ccc1O`, the Potency entry is “inactive”.
For `COc1ccc2c(c1OC)C(=O)OC2c1c(O)nc(SC)n(-c2ccccc2)c1=O` (stereo unspecified) the value was “inactive”; for `Cc1cc(C)cc(NC(=O)CN2C(=O)c3ccccc3C2=O)c1`, “inactive”.
As for `CC1CCN(CC(O)COc2ccc(C(=O)c3ccccc3)cc2)CC1` (stereo unspecified), the entry is “inactive”.
As for `CC(=O)Nc1cccc(-c2ccnc3c2CC(C)(C(=O)NCc2ccco2)O3)c1` (stereo unspecified), the figure is 1.03 µM (active).
As to `COc1ccc(C2=CC(c3ccccc3Cl)n3nc(-c4ccc(Cl)cc4)nc3N2)cc1` (stereo unspecified), the Potency result was “inactive”.
As for `COC(=O)C1=CO[C@@H](O[C@@H]2O[C@H](CO)[C@@H](O)[C@H](O)[C@H]2O)C2C1C[C@H](O)[C@@H]2C` (stereo partly specified), the entry is “inactive”; as for `NC(=O)C1CCN(C(=O)c2cn(-c3ccccc3)nc2-c2cccnc2)CC1`, “inactive”; as for `COc1cccc(OC)c1C(=O)NC(=S)Nc1ccc(N2CCOCC2)c(Cl)c1`, “inactive”.
With `COc1cccc(CC(=O)OCC(=O)NCc2ccc3c(c2)OCO3)c1`, the Potency entry is “inactive”.
For the molecule `COc1ccc(S(=O)(=O)NNC(=O)Nc2ccc(C)cc2)c(OC)c1`, the Potency entry was “inactive”.
For `Cc1nn(CCOc2ccccc2)c(=O)n1-c1ccccc1F`, the Potency entry is “inactive”.
Regarding `CCOC(=O)N1CCC(Nc2c(NCCN3CCN(c4cccc(Cl)c4)CC3)c(=O)c2=O)CC1`, the Potency result is “inactive”.
With `COc1cccc(CN2CCC(C(=O)NC(c3ccc4c(c3)OCO4)c3ccccn3)CC2)c1` (stereo unspecified), the Potency entry was “inactive”.
With `O=C(CNC(=O)c1ccc(Br)o1)Nc1ccccc1`, the Potency entry is “inactive”.
As for `O=C(Nc1cccc2c1CCCC2)c1ccc(F)cc1`, the Potency entry is “inactive”.
For the molecule `O=C(NCc1ccccc1)C1CNCC(C(=O)NCc2ccccc2)C1` (stereo unspecified), the Potency result was “inactive”.
On to `CCOC(=O)c1ccc(NC(=O)CSc2nc3c([nH]c4ccccc43)c(=O)n2C)cc1`, for which the Potency was 8.2 µM (active).
For the molecule `Cc1[nH]n(-c2ccc([N+](=O)[O-])cc2)c(=O)c1C=NCCN1CCN(C(=O)c2ccccc2F)CC1`, the Potency is 9.2 µM (active).
As for `CC(NC(=O)Nc1ccc2c(c1)OCO2)c1ccncc1` (stereo unspecified), the Potency entry was “inactive”.
For `CCCOc1ccc(C(=O)C(CCC(CNCC)C(=O)c2ccc(OCCC)cc2)CNCC)cc1` (stereo unspecified) the value was 0.651 µM (active); for `COc1ccc(CNS(=O)(=O)c2cc(-c3cc(C)no3)ccc2C(C)C)cc1`, 0.92 µM (active); for `COc1cccc(CNC(=O)c2cc(=O)[nH]c3ccc(S(=O)(=O)N4CCCCC4)cc23)c1`, “inactive”.
In the case of `COc1ccc2c(c1OC)C(=O)OC2Nc1nc(-c2ccccc2)cs1` (stereo unspecified), the Potency was 2.31 µM (active).
On to `COCCN(C(=O)c1ccco1)c1nnc(-c2ccc(OC)cc2)s1`, for which the Potency entry was “inactive”.
As for `CCOc1ccc(-c2cc3nc(C4CCN(C(=O)OC(C)(C)C)CC4)c(C(=O)Nc4ccc(C(=O)OC)cc4)cn3n2)cc1`, the Potency entry was “inactive”.
For `CN1CCC(=O)N([C@H](CO)Cc2ccccc2)CC1` the value was “inactive”; for `CCOC(=O)c1c(NC(=O)c2cccs2)sc(C)c1C`, “inactive”.
Take `Cc1cc(O)ccc1-c1cc(C(=O)NCc2cc(C(F)(F)F)cc(C(F)(F)F)c2)[nH]n1`: the Potency was 18.4 µM (active).
As for `C=C1C(=O)OC2C1CCC(C)=CCCC1(C)OC21` (stereo unspecified), the figure is 1.64 µM (active); as for `CCC(=O)NC(NCC1CCCO1)C(Cl)(Cl)Cl` (stereo unspecified), “inactive”.
With `COc1ccc(S(=O)(=O)N2CCN(CC(=O)NCC3(N4CCOCC4)CCCCC3)CC2)cc1`, the Potency entry was “inactive”.
For `Cc1ccccc1CN1CCN(CC(=O)NCc2ccccn2)C1=O`, the Potency entry was “inactive”.
As for `O=C(Nn1cnnc1)c1cc(Cl)ccc1Cl`, the Potency entry is “inactive”.
As for `CN1C(=O)c2cccc3c(N)ccc(c23)C1=O`, the entry is “inactive”.
For the molecule `NS(=O)(=O)c1ccc(NC(=S)NNC(=O)c2cccs2)cc1`, the Potency entry was “inactive”.
Regarding `Cc1ccc(CCNC(=O)c2ccc(CS(=O)(=O)Cc3cccc(C)c3)o2)cc1`, the Potency is 23.1 µM (active).
As for `C=CCNC(=O)C1CC2c3ccccc3C1c1ccccc12` (stereo unspecified), the entry is “inactive”; as for `CCc1cccc(NC(=O)COC(=O)C2CCN(c3ccc(C(F)(F)F)cn3)CC2)c1`, “inactive”.
For the molecule `O=C(CCCN=C1NS(=O)(=O)c2ccccc21)OCC(=O)c1ccc(F)c(F)c1`, the Potency result was “inactive”.
As for `O=C1CSc2ccc(S(=O)(=O)NCc3ccccc3)cc2N1`, the entry is “inactive”; as for `Cc1ccc(/C=N/NC(=O)CSc2nc3ccccc3o2)cc1`, 18.4 µM (active).
Regarding `COCCn1c(C)cc(C(=O)CSc2ncnc3sc4c(c23)CCC4)c1C`, the Potency entry is “inactive”.
For the molecule `O=S(=O)(Nc1cccc(-c2ccc(N3CCOCC3)nn2)c1)c1ccc(Cl)c(Cl)c1`, the Potency result was “inactive”.
In the case of `CC(C)N(Cc1ccccc1)C(=S)Nc1ccc(OC(F)F)cc1`, the Potency entry was “inactive”.
In the case of `CC(C)(O)C(=O)NN(C(=O)c1ccccc1)c1cccc(Br)c1`, the Potency result is “inactive”.
Take `CC1(C(=O)Nc2cccc3c2CCCC3)CCN1C(=O)CCc1ccc(Cl)cc1Cl` (stereo unspecified): the Potency was 20.6 µM (active).
